Data from PubChem BioAssay (NCI).
Compounds without any hit were thinned out: in the full panel of roughly 83,000, 20% have a hit.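 Note: values are percent growth. 100 is the growth of untreated cells, values between 100 and 0 indicate rising inhibition; between -100 and 0 indicates cell death.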 Values without a mark were called inactive. The source made the active and inactive calls. The calls were made as follows: active = growth percent below 10; inactive = the rest.

These molecules were tested on HL-60(TB) leukemia (assay: NCI-60 one-dose screen, 48 h (100 = growth as untreated, 0 = no growth, -100 = all killed)). Conditions: 10 µM unless noted.

| Structure (SMILES) | growth |
| --- | --- |
| CCOC(=O)c1c(C)nc2c(c1N)/C(=C/c1ccc[nH]1)C(=O)N2Cc1ccc(C(F)(F)F)cc1 | 96.7% |
| NCCCOc1cc(Cl)ccc1NC(=O)c1cc2ccccc2cc1OCCCN | -73% (active) |
| O=C(NCc1ccco1)C1CN(c2ccc(Cl)cc2)N(c2ccc(Cl)cc2)C1=O (stereo not given) | 5.03% (active) |
| C=CC(=O)Nc1cccc(Nc2nc(Nc3ccc(OCCOC(F)F)cc3)ncc2F)c1 | 19.8% |
| COc1ccc(-c2nn(-c3ccc(NC(=O)c4cc(Cl)cc(Cl)c4)cc3)cc2-c2ccncc2)cc1Cl | 20.3% |
| CC/C(Cc1ccccc1)=C(/c1ccc(O)cc1)c1ccc(OCCN2CCCC2)cc1 | -56.9% (active) |
| Cc1cc(O)c(C2=NN(c3ccc(S(N)(=O)=O)cc3)C(c3ccc(N(C)C)cc3)C2)c(C)c1Cl (stereo not given) | 24.1% |
| O=C1/C=C/[C@@H](O)[C@@H]2C[C@@H](O)C[C@H]2/C=C/CCC[C@H](CCO)O1 | 3.3% (active) |
| CSc1ccc2c(c1)C(N1CCN(C)CC1)Cc1ccccc1S2 (stereo not given) | 52.7% |
| Cc1ccc(SCN2CCN(c3cccc(Cl)c3)CC2)cc1 | 111% |
| O=C(O)c1ccc(CO)o1 | 85.6% |
| O=C1CC(c2cccc(F)c2)c2c(n[nH]c2-c2ccc(Cl)cc2)N1 (stereo not given) | 97.3% |
| Nn1c(=O)c(=O)[nH]c2c(cnn2-c2ccccc2)c1=O | 98.6% |
| C=C(c1ccc(N(C)C)cc1)c1ccc(N(C)C)cc1 | -6.12% (active) |
| O=C(CS)Nc1ccc2ccccc2c1 | 120% |
